From PubChem BioAssay
Measured potencies and affinities stand elsewhere. Results filed as inconclusive are left out. Calls of active or inactive are those of the source.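 The calls were made as follows, unless noted: active = fitted dose curve reaches 40% lysis signal rise at or below the highest valid concentration tested for that sample; inconclusive = flat fit between 30% and 70%, or poor curve fit; inactive = signal falls, stays flat within 30%, or no crossing.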

What was measured:
[1] = fungal growth arrest, C. neoformans – Alamar Blue, cherry-picks, dose response (AID 686998;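 active = falling signal with fitted half-maximal potency no higher than twice the top valid tested dose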)
[2] = C. neoformans lysis by adenylate kinase leakage – AK release luminescence, cherry-picks, dose response (AID 687000);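 also: luminescent detection of adenylate kinase leaking from lysed yeast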
[3] = viability loss in HepG2 hepatoma cells – cell-based, cherry-picks, set 2, cytotoxicity control, dose response (AID 687002;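 active = a dose-response fit showing signal loss, with half-maximal concentration no higher than twice the top tested dose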)
[4] = viability loss in HeLa cells – cell-based, ATP luminescence, cherry-pick samples, cytotoxicity control, dose response (AID 687004;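 active = a fitted half-maximal concentration no higher than twice the top valid tested dose, with signal falling as cells die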)

Measured: outcome

O=C(NC(=S)Nc1ccc(CN2CCOCC2)cc1)c1ccccc1[N+](=O)[O-]
inactive: all assays above

Cc1nnc(NC(=O)CSc2ncnc3c2cnn3-c2ccccc2C)s1
inactive: all assays above

C[C@H]1CN([C@@H](C)CO)C(=O)Cc2cc(NC(=O)Nc3ccccc3)ccc2O[C@H]1CN(C)C(=O)Nc1ccc2c(c1)OCO2
inactive: all assays above

CC(C)(C)SCCNC(=O)CN(c1ccccc1)S(=O)(=O)c1ccc(F)cc1
inactive: all assays above

O=C(C[C@@H]1CC[C@H]2[C@@H](COC[C@@H](O)CN2C(=O)Nc2ccc(Cl)cc2)O1)NCCc1ccncc1
inactive: all assays above

O=C(Nc1ccccc1)N[C@@H]1CC[C@@H](CCNC(=O)c2ccccc2F)O[C@H]1CO
inactive: all assays above

CC(C)NC(=O)Nc1ccc2c(c1)C(=O)N([C@@H](C)CO)C[C@@H](C)[C@H](CN(C)C(=O)Cc1ccccc1)OCCCC[C@@H](C)O2
inactive: all assays above

Cc1noc(C)c1S(=O)(=O)Nc1ccc2c(c1)C(=O)N([C@H](C)CO)C[C@H](C)[C@H](CN(C)Cc1ccncc1)O2
inactive: all assays above

COCCNC(=O)C[C@@H]1C[C@@H]2c3cc(NC(=O)C4CCOCC4)ccc3O[C@@H]2[C@@H](CO)O1
inactive: all assays above

CNC(=O)C[C@@H]1CC[C@@H]2[C@H](COC[C@@H](O)CN2C(=O)Nc2ccc3c(c2)OCO3)O1
inactive: all assays above

Cc1cc(C)c(NC(=O)C2CCCN2CCO)c(C)c1 (stereo not given)
inactive: all assays above

O=C(NCc1ccc(F)cc1)C1C2C=CC3(CN(Cc4cccnc4)C(=O)C13)O2 (stereo not given)
inactive: all assays above

O=C(CSc1ncnc2c1cnn2-c1ccccc1Cl)N1CCN(C(=O)c2ccco2)CC1
inactive: all assays above

COc1ccc(NC(=O)Nc2ccc3c(c2)C(=O)N([C@H](C)CO)C[C@@H](C)[C@@H](CN(C)C(=O)CCC(F)(F)F)OCCCC[C@H](C)O3)cc1
inactive: all assays above

CC(C)(C)NC(=O)CSc1ncnc2c1cnn2-c1ccccc1
inactive: all assays above

CCS(CC)=NS(=O)(=O)c1ccc(NC(C)=O)cc1
inactive: all assays above

C[C@@H](O)C#Cc1ccc([C@@H]2[C@H]3CN(CC4CC4)CCCCN3[C@H]2CO)cc1
inactive: all assays above

CCCNC(=O)N1C[C@H](O)COC[C@H]2O[C@H](CC(=O)N3CCN(C)CC3)CC[C@@H]21
inactive: all assays above

COCC#Cc1cnc2c(c1)C(=O)N([C@@H](C)CO)C[C@@H](C)[C@@H](CN(C)C(=O)C1CC1)O2
inactive: all assays above

CN1C(=O)N[C@@H]2c3ccccc3O[C@@]1(C)[C@@H]2COC(=O)c1ccccc1
inactive: all assays above

O=C(C[C@H]1CC[C@H]2[C@@H](COC[C@H](O)CN2Cc2cccc(Cl)c2)O1)Nc1nccs1
inactive: all assays above

C[C@H](CO)N1C[C@H](C)[C@H](CN(C)C(=O)Nc2ccc3c(c2)OCO3)Oc2ncc(-c3ccc(F)cc3)cc2C1=O
inactive: all assays above

CN1C(=O)c2cc(NS(=O)(=O)c3cccc(F)c3)ccc2OC[C@H]2O[C@H](CC(=O)O)CC[C@H]21
inactive: all assays above

C[C@@H]1CCCCO[C@@H](CN(C)Cc2ccncc2)[C@@H](C)CN([C@@H](C)CO)C(=O)c2cc(NC(=O)c3ccncc3)ccc2O1
inactive: all assays above

CCC(=O)N1[C@H](C(=O)Nc2ccccc2)[C@@H](CO)[C@@H]2Cn3c(ccc(-c4ccncc4)c3=O)[C@@H]21
inactive: all assays above

CN1C(=O)c2cc(NC(=O)NC3CCCC3)ccc2OC[C@H]2O[C@@H](CC(=O)NCC3CC3)CC[C@@H]21
inactive: all assays above

COCC(=O)N1C[C@H](C)[C@@H](OC)CN(C)C(=O)c2ccc(NS(C)(=O)=O)cc2OC[C@@H]1C
inactive: all assays above

CCCN1C[C@@H](C)[C@H](OC)CN(C)C(=O)c2ccc(NC(=O)c3cccc(F)c3)cc2OC[C@@H]1C
inactive: all assays above

O=S(=O)(NC[C@@H]1[C@@H](c2ccccc2)[C@H](CO)N1CC1CC1)c1ccccc1
inactive: all assays above

Cc1cc(C)c(N2CCCC2C(=O)Nc2cccc(C(F)(F)F)c2)c(C)c1 (stereo not given)
inactive: all assays above

O=C([C@@H]1[C@@H](CO)[C@@H]2Cn3c(cccc3=O)[C@H]1N2Cc1cccc(Cl)c1)N1CCOCC1
inactive: all assays above

Cc1noc(C)c1S(=O)(=O)N(C)C[C@H]1OCCCC[C@@H](C)Oc2ccc(NC(=O)CCCCCC(=O)Nc3ccccc3N)cc2C(=O)N([C@@H](C)CO)C[C@@H]1C
inactive: all assays above

C[C@H](CO)N1C[C@H](C)[C@H](CN(C)S(=O)(=O)c2ccccc2)Oc2ccc(NS(=O)(=O)c3ccc(F)cc3)cc2C1=O
inactive: all assays above

C[C@H]1CN([C@@H](C)CO)C(=O)c2cccc(N(C)C)c2O[C@@H]1CN(C)C(=O)Nc1cccc2ccccc12
inactive: all assays above

COc1ccc(S(=O)(=O)Nc2ccc3c(c2)C(=O)N([C@H](C)CO)C[C@H](C)[C@H](CN(C)C(=O)Nc2ccccc2)O3)cc1
inactive: all assays above

CCCNC(=O)Nc1ccc2c(c1)C(=O)N(C)C[C@H](OC)[C@@H](C)CN(Cc1cccnc1)[C@H](C)CO2
inactive: all assays above

C[C@@H]1CN([C@H](C)CO)C(=O)c2cc(C#CC(C)(C)O)cnc2O[C@@H]1CN(C)Cc1cncnc1
inactive: all assays above

Cc1ccc(NC(=O)C2(C)CCN2C(=O)CCC2CCCC2)cc1C (stereo not given)
inactive: all assays above

COc1ccc(NC(=O)Nc2ccc3c(c2)C(=O)N([C@H](C)CO)C[C@@H](C)[C@H](CN(C)S(=O)(=O)c2ccc(Cl)cc2)OCCCC[C@@H](C)O3)cc1
inactive: all assays above

CCC(=O)Nc1ccc2c(c1)C(=O)N(C)C[C@@H](OC)[C@H](C)CN[C@@H](C)CO2
inactive: all assays above

O=C(C[C@@H]1C[C@@H]2c3cc(NC(=O)C4CCC4)ccc3O[C@@H]2[C@H](CO)O1)NCc1cccc(F)c1
inactive: all assays above

CCCNC(=O)C[C@H]1C[C@H]2c3cc(NC(=O)Nc4ccc(OC)cc4)ccc3O[C@H]2[C@@H](CO)O1
inactive: all assays above

C[C@@H]1CCCCO[C@H](CN(C)Cc2ccncc2)[C@@H](C)CN([C@@H](C)CO)C(=O)c2cc(NC(=O)Nc3ccccc3)ccc2O1
inactive: all assays above

CCCNC(=O)C[C@@H]1CC[C@H]2[C@@H](COC[C@H](O)CN2Cc2ccccc2F)O1
inactive: all assays above

COc1ccc(S(=O)(=O)N[C@@H]2C=C[C@@H](CC(=O)N3CCC(Cc4ccccc4)CC3)O[C@H]2CO)cc1
inactive: all assays above

Cc1ccc(S(=O)(=O)Nc2ccc3c(c2)C(=O)N([C@@H](C)CO)C[C@H](C)[C@H](CN(C)S(=O)(=O)c2ccc(Cl)cc2)OCCCC[C@@H](C)O3)cc1
inactive: all assays above

Cc1noc(C)c1NC(=O)Nc1cccc2c1O[C@H](CN(C)S(=O)(=O)c1cn(C)cn1)[C@H](C)CN([C@H](C)CO)C2=O
inactive: all assays above

O=C(c1cccnc1)N1CCC(Oc2ccc(C(=O)N3CCCC(O)C3)cc2)CC1 (stereo not given)
inactive: all assays above

CO[C@H]1CC[C@H]2CCOc3c(C#N)cccc3C(=O)N(C)C[C@@H](C)C(=O)N(C)C[C@H]1O2
inactive: all assays above

CCC(C)(C(=O)Nc1cccc(C)c1)N1CCC1=O (stereo not given)
inactive: all assays above

O=C(C[C@H]1C[C@@H]2c3cc(NC(=O)c4cccnc4)ccc3O[C@@H]2[C@@H](CO)O1)NCCc1ccccc1
inactive: all assays above

CN1C(=O)c2cc(NS(=O)(=O)c3cccc(F)c3)ccc2OC[C@@H]2O[C@@H](CC(=O)O)CC[C@H]21
inactive: all assays above

Cc1cccc(NC(=O)C2NC(=O)CC2c2ccccc2)c1C (stereo not given)
inactive: all assays above

C[C@H](NC(=O)C[C@@H]1C=C[C@H](NC(=O)CN2CCOCC2)[C@@H](CO)O1)c1ccccc1
inactive: all assays above

COc1ccc(NC(=O)N(C)C[C@@H]2OCCCC[C@H](C)Oc3ccc(NC(=O)Nc4ccc5c(c4)OCO5)cc3C(=O)N([C@H](C)CO)C[C@@H]2C)cc1
inactive: all assays above
